Where a name gives a salt, the structure may show the parent alone.

This assay concerns replication-induced senescent mouse newborn dermal fibroblasts (NBF). As to the kind of experiment: relative cell viability of senescent cells (fraction); higher = less killing of senescent cells. Conditions: 1 µM; 3 days. The procedure: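 Replication-induced senescent newborn mouse skin fibroblasts (NBFs) in 24-well plates were treated with a Selleck FDA-approved drug library at 1 µM for 3 days.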
As to `COC(=O)C1=C(C)NC(C)=C(C(=O)OCC(C)C)C1c1ccccc1[N+](=O)[O-]` (stereo not given) [Nisoldipine], the relative cell viability came to 1.12.

With `Nc1cccc2c1CN(C1CCC(=O)NC1=O)C2=O` (stereo not given) [Lenalidomide (CC-5013)], the relative cell viability was determined as 1.04.

In the case of `Nc1nc2ccc(OC(F)(F)F)cc2s1` [Riluzole], the relative cell viability stood at 0.836.

Take `O=C(O)/C=C/c1ccc(Cn2ccnc2)cc1` [Ozagrel]: the relative cell viability is 1.02.

The molecule `COC(=O)C1=C(C)NC(C)=C(C(=O)OC(C)C)C1c1cccc2nonc12` (stereo not given) [Isradipine] came in with a relative cell viability of 0.977.

Molecule `c1ccc2c(CC3=NCCN3)cccc2c1` [Naphazoline HCl] gave a relative cell viability of 0.868.

On to `CC(C(=O)O)c1ccc(C(=O)c2cccs2)cc1` (stereo not given) [Suprofen], for which the relative cell viability amounted to 0.929.

Take `CC(C)CN(C[C@@H](O)[C@H](Cc1ccccc1)NC(=O)O[C@H]1CO[C@H]2OCC[C@H]21)S(=O)(=O)c1ccc(N)cc1` [Darunavir Ethanolate]: the relative cell viability came to 0.839.

Molecule `NS(=O)(=O)Cc1noc2ccccc12` [Zonisamide] displayed a relative cell viability of 1.11.

The molecule `CN(C)C/C=C/C(=O)Nc1cc2c(Nc3ccc(F)c(Cl)c3)ncnc2cc1O[C@H]1CCOC1` [Afatinib (BIBW2992)] registered a relative cell viability of 0.539.

`NCCCCCC(=O)O` [(6-)ε-Aminocaproic acid] returned a relative cell viability of 0.983.

Molecule `C[C@H](CCC(=O)O)[C@H]1CC[C@H]2[C@@H]3[C@H](O)C[C@@H]4C[C@H](O)CC[C@]4(C)[C@H]3CC[C@]12C` [Chenodeoxycholic Acid] gave a relative cell viability of 1.06.

In turn, `Cc1cn(-c2cc(NC(=O)c3ccc(C)c(Nc4nccc(-c5cccnc5)n4)c3)cc(C(F)(F)F)c2)cn1` [Nilotinib (AMN-107)] displayed a relative cell viability of 0.044.

As to `COc1cc2c(Oc3ccc(NC(=O)C4(C(=O)Nc5ccc(F)cc5)CC4)cc3F)ccnc2cc1OCCCN1CCOCC1`, the relative cell viability is 0.757.

Consider `N=C(N)NC(=N)N1CCOCC1` [Moroxydine HCl], for which the relative cell viability was 0.965.

With `Nc1ccn([C@@H]2CS[C@H](CO)O2)c(=O)n1` [Lamivudine], the relative cell viability turned out to be 0.759.

On to `CN(C)CCOc1ccc(/C(=C(/CCCl)c2ccccc2)c2ccccc2)cc1` [Toremifene Citrate], for which the relative cell viability worked out at 0.956.

Take `CC(C)C[C@H](NC(=O)[C@@H](NC(=O)c1cccc(-c2ccccc2)n1)[C@@H](C)O)B(O)O`: the relative cell viability worked out at 1.1.

In turn, `Nc1cccc2c1C(=O)N(C1CCC(=O)NC1=O)C2=O` (stereo not given) [Pomalidomide] gave a relative cell viability of 1.19.

The molecule `OC(CNCC(O)C1CCc2cc(F)ccc2O1)C1CCc2cc(F)ccc2O1` (stereo not given) [Nebivolol] had a relative cell viability of 0.256.

For `Cc1[nH]c2ccccc2c1CCNCc1ccc(/C=C/C(=O)NO)cc1` [Panobinostat (LBH589)], the relative cell viability is 1.08.

`Cc1nc(C(=O)NCC(=O)O)c(O)c2ccc(Oc3ccccc3)cc12` [Roxadustat (FG-4592)] came in with a relative cell viability of 1.03.

`CN(CCOc1ccc(NS(C)(=O)=O)cc1)CCc1ccc(NS(C)(=O)=O)cc1` [Dofetilide] gave a relative cell viability of 1.02.

`C=CCNC1=C2C[C@@H](C)C[C@H](OC)[C@H](O)[C@@H](C)/C=C(\C)[C@H](OC(N)=O)[C@@H](OC)/C=C\C=C(/C)C(=O)NC(=CC1=O)C2=O` [Tanespimycin (17-AAG)] returned a relative cell viability of 0.966.

Regarding `Cc1ccc(F)c(NC(=O)Nc2ccc(-c3cccc4[nH]nc(N)c34)cc2)c1` [Linifanib (ABT-869)], the relative cell viability amounted to 0.927.

In turn, `NC(=O)c1ccc(I)c([N+](=O)[O-])c1` [Iniparib (BSI-201)] had a relative cell viability of 0.209.

In the case of `Nc1ncnc2c1ncn2[C@@H]1O[C@H](CO)[C@@H](O)[C@@H]1O` [Vidarabine], the relative cell viability turned out to be 0.744.

`Cc1nc2n(c(=O)c1CCN1CCC(c3noc4cc(F)ccc34)CC1)CCCC2O` (stereo not given) [Paliperidone]: the relative cell viability came to 1.04.

`C=C1/C(=C\C=C2/CCC[C@]3(C)[C@@H]([C@H](C)/C=C/[C@H](C)C(C)C)CC[C@@H]23)C[C@@H](O)C[C@@H]1O` [Doxercalciferol] had a relative cell viability of 1.22.

Take `COC(=O)c1ccc2c(C(=Nc3ccc(N(C)C(=O)CN4CCN(C)CC4)cc3)c3ccccc3)c(O)[nH]c2c1` [Nintedanib (BIBF 1120)]: the relative cell viability came to 1.01.

As to `CCn1cc(C(=O)O)c(=O)c2cc(F)c(N3CCNCC3)nc21` [Enoxacin], the relative cell viability came out at 1.05.

`CN(C)CCOC(c1ccccc1)c1ccccc1` [Diphenhydramine HCl]: the relative cell viability was 1.14.

`CN(C)CCc1c[nH]c2ccc(Cn3cncn3)cc12` [Rizatriptan Benzoate] registered a relative cell viability of 1.09.

`CS(=O)(=O)CCNCc1ccc(-c2ccc3ncnc(Nc4ccc(OCc5cccc(F)c5)c(Cl)c4)c3c2)o1` came in with a relative cell viability of 0.746.

As for `Cc1cnc(C(=O)O)c[n+]1[O-]` [Acipimox], the relative cell viability was determined as 0.938.

For the molecule `C[C@@H](c1ncncc1F)[C@](O)(Cn1cncn1)c1ccc(F)cc1F` [Voriconazole], the relative cell viability is 0.928.

Molecule `COc1cc(Nc2c(C#N)cnc3cc(OCCCN4CCN(C)CC4)c(OC)cc23)c(Cl)cc1Cl` [Bosutinib (SKI-606)] displayed a relative cell viability of 0.0801.

In turn, `CCCCCCCCCCC[C@@H](C[C@@H]1OC(=O)[C@H]1CCCCCC)OC(=O)[C@H](CC(C)C)NC=O` [Orlistat] returned a relative cell viability of 0.998.

`C[C@]12C=CC(=O)N[C@@H]1CC[C@@H]1[C@@H]2CC[C@]2(C)[C@@H](C(=O)Nc3cc(C(F)(F)F)ccc3C(F)(F)F)CC[C@@H]12` [Dutasteride] returned a relative cell viability of 0.986.

For the molecule `COc1ccc2cc([C@H](C)C(=O)O)ccc2c1` [Naproxen Sodium], the relative cell viability turned out to be 0.686.

These data come from the supplement of paper PMC7184167.
